Screening results as filed in PubChem BioAssay.
Peg3 promoter = reduces Peg3 promoter-driven luciferase expression in HeLa; HeLa PEG-Prom luciferase reporter, luminescence, overnight; inhibition, % at 20 µM; AID 588405; 360,000 tested, 1.7% active;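 active means inhibition of at least 50% at 20 µM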
KKLEB tox = reduces viability of KKLEB cystic fibrosis airway cells; KKLEB CF airway cells viability, ATPlite luminescence, overnight; stronger effect = lower value; cells stimulated with P. aeruginosa culture filtrate; activity change (cytotoxicity), % at 5 µM; 360,000 tested, 0.36% active;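 active means corrected activity change at or below -50% at 5 µM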
Shn3 3UTR inh = inhibitors of Schnurri-3 3'UTR reporter in osteoblasts. Clone20 osteoblast Shn3 3'UTR firefly luciferase, 24 h. inhibition, % at 12.5 µM. 360,000 tested, 0.52% active. AID 588674;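 active means mean inhibition of at least 75% with every replicate also reaching 75%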;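 further: 0% = median of neutral control wells and 100% = pilot-screen positive control compound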
HIF-2a block = inhibitors of HIF-2a. 786-0 RCC cells HIF-2a reporter, luciferase luminescence, overnight. inhibition, % at 18.8 µM. 360,000 tested, 0.72% active;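 active means inhibition of the luminescence signal of 40% or more relative to plate controls, in a single-dose primary screen at 18.75 µM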
TRPM1 prom inh = MITF TRPM1 promoter inhibition in SK-MEL-5 cells. 330,000 tested, 0.83% active. SK-MEL-5 TRPM1 promoter luciferase, 24 h. inhibition, % at 12.5 µM;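 active means mean inhibition across replicates of 60% or more, whatever share of single replicates reaches that level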
CF NFkB inh = blocks PAF-induced NF-kB reporter in cystic fibrosis cells; 360,000 tested, 0.86% active; KKLEB NF-kB-GFP reporter, GFP fluorescence overnight; inhibition, % at 5 µM;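 active means at least 50% inhibition at 5 µM, scaled per plate between neutral and stimulator controls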;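 further: PAF is a Pseudomonas aeruginosa culture filtrate used as stimulus; plate controls were PAF-stimulated DMSO wells for no effect and unstimulated DMSO wells for full effect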
CF NFkB conf = CF NF-kB inhibition confirmation, single concentration | KKLEB CF airway cells, PAF-induced NF-kB-GFP fluorescence, overnight | 1,300 tested, 64% active | shares compounds with CF NFkB inh | inhibition, % at 5 µM; in the data active means inhibition above about 40%;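 further: stimulus PAF is a Pseudomonas aeruginosa filtrate and not platelet activating factor; plate controls were DMSO wells with stimulus for no effect and unstimulated DMSO wells for full effect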
The depositor's hits bear a star; ! = not active in a repeat. Sampled rows, rich in hits. Any-hit rate of the full collection: about 2.8%.

What do the screens show for `COc1ccc(C[C@H]2CN3C(=NC[C@@H]3C(C)C)N2CCNC(=O)CCC2CCCCC2)cc1`?
Peg3 promoter: 49.6; KKLEB tox: -10.8; Shn3 3UTR inh: 66.5; HIF-2a block: -19.1; TRPM1 prom inh: -20.9; CF NFkB inh: 9.5

How did COc1ccc(CN2C[C@H]3CCCN3c3cc(Br)ccc3S2(=O)=O)cc1 do in these assays?
Peg3 promoter: 11.1; KKLEB tox: -6.5; Shn3 3UTR inh: 22.7; HIF-2a block: 10.4; TRPM1 prom inh: 34.5; CF NFkB inh: 52.8*; CF NFkB conf: 56.2*

Results for COc1cccc(C(=O)N2CCCc3ccccc32)c1 ?
Peg3 promoter: 9.2; KKLEB tox: -49.7; Shn3 3UTR inh: 16.4; HIF-2a block: 5.2; TRPM1 prom inh: -9.7; CF NFkB inh: 53.5*; CF NFkB conf: 10.4

How did Cc1cccc(C(=O)N[C@H](C(=O)Nc2nc3ccccc3[nH]2)C(C)C)c1 do in these assays?
Peg3 promoter: 17.1; KKLEB tox: -29.6; Shn3 3UTR inh: 28.3; HIF-2a block: 28.4; TRPM1 prom inh: 44.5; CF NFkB inh: 65.7*; CF NFkB conf: 83.4*

Results for COc1cccc2sc(N(CCN(C)C)C(=O)/C=C/c3cccs3)nc12 ?
Peg3 promoter: 13.1; KKLEB tox: -19.8; Shn3 3UTR inh: -2.5; HIF-2a block: 23.3; TRPM1 prom inh: 46.8; CF NFkB inh: 36.0

Results for CCC1Nc2ncnc(N3CCCCC3)c2N(Cc2ccc(C)cc2)C1=O (stereo not given) ?
Peg3 promoter: 6.9; KKLEB tox: -10.2; Shn3 3UTR inh: 4.3; HIF-2a block: 18.9; TRPM1 prom inh: -3.8; CF NFkB inh: 71.4*!; CF NFkB conf: 17.3

Results for CCN1CCN(c2ccc(S(=O)(=O)N3CCCCC3)cc2NC(=O)Cc2ccccc2)CC1 ?
Peg3 promoter: 15.9; KKLEB tox: -48.2; Shn3 3UTR inh: -17.8; HIF-2a block: 4.2; TRPM1 prom inh: 4.4; CF NFkB inh: 56.9*; CF NFkB conf: 17.5

Results for CCOC(=O)c1c(C)[nH]c(C)c1C(=O)COC(=O)C1CC(=O)N(CCc2ccccc2)C1 (stereo not given) ?
Peg3 promoter: 6.0; KKLEB tox: -0.5; Shn3 3UTR inh: 11.3; HIF-2a block: 12.2; TRPM1 prom inh: 7.7; CF NFkB inh: -34.9

How did CCCCN(C(=O)c1ccc(N2CCCC2=O)cc1)c1c(N)n(Cc2ccccc2)c(=O)[nH]c1=O do in these assays?
Peg3 promoter: -23.3; KKLEB tox: 7.8; Shn3 3UTR inh: -10.8; HIF-2a block: 18.2; TRPM1 prom inh: 3.7; CF NFkB inh: 58.2*; CF NFkB conf: 35.7

What do the screens show for `COC(=O)c1c(NC(=O)C2COc3ccccc3O2)sc2c1CCN(C(=O)OC)C2` (stereo not given)?
Peg3 promoter: 1.9; KKLEB tox: -6.0; Shn3 3UTR inh: 15.0; HIF-2a block: -32.9; CF NFkB inh: 28.1

What do the screens show for `C/C(=N/Nc1ccc(C(=O)c2c(C)cc3ccccn23)cc1[N+](=O)[O-])c1ccc(O)cc1`?
Peg3 promoter: 33.4; KKLEB tox: -25.7; Shn3 3UTR inh: 47.6; HIF-2a block: -3.9; TRPM1 prom inh: 6.6; CF NFkB inh: 34.4

How did CCOc1cc(/C=C/C(=O)O)ccc1OCCO do in these assays?
Peg3 promoter: 8.2; KKLEB tox: -0.4; Shn3 3UTR inh: 5.1; HIF-2a block: 10.7; TRPM1 prom inh: -1.8; CF NFkB inh: -6.8

Results for Cc1ccc(S(=O)(=O)Oc2ccc(/C=N/NC(=O)c3nn(C)cc3[N+](=O)[O-])cc2)cc1 ?
Peg3 promoter: -50.2; KKLEB tox: -34.0; Shn3 3UTR inh: 5.3; HIF-2a block: 1.4; TRPM1 prom inh: 0.6; CF NFkB inh: 51.0*; CF NFkB conf: -56.6

Results for O=C(COc1ccc([N+](=O)[O-])cc1)Nc1nnc(-c2cccnc2)s1 ?
Peg3 promoter: 2.4; KKLEB tox: -5.5; Shn3 3UTR inh: 5.5; HIF-2a block: -1.6; TRPM1 prom inh: -18.1; CF NFkB inh: -4.0

What do the screens show for `COc1ccc(S(=O)(=O)N2CCOC2CNC(=O)C(=O)NCCCN2CCOCC2)cc1` (stereo not given)?
Peg3 promoter: 13.3; KKLEB tox: 4.7; Shn3 3UTR inh: 0.8; HIF-2a block: 22.1; TRPM1 prom inh: -1.4; CF NFkB inh: 3.0

What do the screens show for `O=c1[nH]nc(Sc2ncnc3sccc23)n1CCc1ccccc1`?
Peg3 promoter: 44.1; KKLEB tox: -20.8; Shn3 3UTR inh: 47.5; HIF-2a block: 28.9; TRPM1 prom inh: 23.3; CF NFkB inh: 53.6*; CF NFkB conf: 45.0*

How did C[C@H](O)[C@@H]1CN2CCc3c([nH]c4ccc(-c5ccc6c(c5)OCO6)cc34)[C@@H]2C[C@@H]1N(C)C(=O)Nc1ccc(F)cc1 do in these assays?
Peg3 promoter: 70.5*; KKLEB tox: -39.5; Shn3 3UTR inh: 22.4; HIF-2a block: -7.8; CF NFkB inh: 64.8*; CF NFkB conf: 52.4*

Results for Cc1ccc(S(=O)(=O)CC(CN2CCCCC2)N2CCCCC2)cc1 (stereo not given) ?
Peg3 promoter: -93.3; KKLEB tox: -3.1; Shn3 3UTR inh: -15.5; HIF-2a block: 0.6; TRPM1 prom inh: 69.3*; CF NFkB inh: 52.6*; CF NFkB conf: 56.8*

How did COc1cc2c(cc1OC)CN(C(=O)Cc1c(F)cccc1Cl)CC2 do in these assays?
Peg3 promoter: 0.6; KKLEB tox: -3.6; Shn3 3UTR inh: 4.8; HIF-2a block: 12.9; TRPM1 prom inh: -3.9; CF NFkB inh: 4.0

Results for Cc1[nH]c(C)c(S(=O)(=O)N(Cc2ccccc2)C(C)C)c1C(=O)N1CCCC1 ?
Peg3 promoter: 1.0; KKLEB tox: 5.6; Shn3 3UTR inh: -7.3; HIF-2a block: -5.5; TRPM1 prom inh: -7.4; CF NFkB inh: -13.6

What do the screens show for `CC(O)C(=O)N/N=C/c1cccc2ccccc12` (stereo not given)?
Peg3 promoter: -21.1; KKLEB tox: 0.6; Shn3 3UTR inh: 1.1; HIF-2a block: -16.3; TRPM1 prom inh: 12.0; CF NFkB inh: 3.6

Results for CC1(Cc2ccc(F)cc2)C(=O)Nc2ccc(-c3cccnc3)cc21 (stereo not given) ?
Peg3 promoter: 13.7; KKLEB tox: 3.0; Shn3 3UTR inh: 30.8; HIF-2a block: 23.4; CF NFkB inh: 66.7*; CF NFkB conf: 73.7*

What do the screens show for `Cn1c(=O)c2c(nc(Oc3ccc4ccccc4c3)n2C)n(C)c1=O`?
Peg3 promoter: -0.6; KKLEB tox: -9.3; Shn3 3UTR inh: 6.5; HIF-2a block: 16.4; TRPM1 prom inh: -33.5; CF NFkB inh: 55.4*; CF NFkB conf: 69.0*

What do the screens show for `CCCCCCSc1cc(-c2nc3ccc(C)cn3c2NCc2ccccc2)ccc1OC`?
Peg3 promoter: 49.8; KKLEB tox: -2.8; Shn3 3UTR inh: -3.7; HIF-2a block: -51.7; TRPM1 prom inh: -0.1; CF NFkB inh: 52.8*; CF NFkB conf: 29.9
